# Measured values taken from PMC7883291.
# Tests used:
# Assay in all cases: cross-link between two proteins; cross-linking mass spectrometry
# [1] = molecular target: Acyl carrier protein, mitochondrial (UniProt P52505)
# [2] = molecular target: NADH dehydrogenase [ubiquinone] 1 beta subcomplex subunit 11, mitochondrial (UniProt Q8HXG5)
# [3] = molecular target: T1, Cytochrome b-c1 complex subunit 2, mitochondrial (UniProt P23004)
# T1 sequence: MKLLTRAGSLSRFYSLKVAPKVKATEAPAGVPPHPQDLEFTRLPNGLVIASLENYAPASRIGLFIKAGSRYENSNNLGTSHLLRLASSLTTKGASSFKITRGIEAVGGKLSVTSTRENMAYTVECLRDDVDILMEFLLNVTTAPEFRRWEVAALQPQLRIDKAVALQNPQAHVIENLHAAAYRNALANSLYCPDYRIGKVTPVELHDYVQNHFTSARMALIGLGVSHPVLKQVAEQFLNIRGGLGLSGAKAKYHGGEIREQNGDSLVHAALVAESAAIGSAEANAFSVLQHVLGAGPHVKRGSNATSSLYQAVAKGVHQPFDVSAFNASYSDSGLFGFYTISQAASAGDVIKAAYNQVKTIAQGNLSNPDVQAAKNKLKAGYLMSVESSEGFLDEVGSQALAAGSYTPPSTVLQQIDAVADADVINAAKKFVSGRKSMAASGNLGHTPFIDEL
# [4] = molecular target: NADH dehydrogenase [ubiquinone] 1 alpha subcomplex subunit 9, mitochondrial (UniProt P34943)
# Chain of NADH dehydrogenase [ubiquinone] 1 alpha subcomplex subunit 9, mitochondrial (P34943 whole entry, one chain of several): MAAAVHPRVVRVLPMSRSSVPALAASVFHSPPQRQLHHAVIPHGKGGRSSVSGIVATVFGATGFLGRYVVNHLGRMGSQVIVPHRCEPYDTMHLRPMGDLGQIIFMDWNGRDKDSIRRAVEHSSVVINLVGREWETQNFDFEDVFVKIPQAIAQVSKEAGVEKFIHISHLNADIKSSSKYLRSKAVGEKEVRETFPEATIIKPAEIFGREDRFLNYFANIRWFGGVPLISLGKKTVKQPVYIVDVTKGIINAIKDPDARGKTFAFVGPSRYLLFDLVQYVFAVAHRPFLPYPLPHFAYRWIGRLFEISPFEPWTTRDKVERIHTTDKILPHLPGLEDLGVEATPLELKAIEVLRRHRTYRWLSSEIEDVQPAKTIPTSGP
# Chain of NADH dehydrogenase [ubiquinone] 1 beta subcomplex subunit 11, mitochondrial (Q8HXG5 whole entry, one chain of several): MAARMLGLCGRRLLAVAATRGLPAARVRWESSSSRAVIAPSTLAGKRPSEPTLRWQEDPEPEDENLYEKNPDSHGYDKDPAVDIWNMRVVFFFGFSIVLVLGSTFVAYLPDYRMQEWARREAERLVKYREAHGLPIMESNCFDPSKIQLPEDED
substance,measurement,setting,value
G5E543,listed as a hit,[1],yes
same,listed as a hit,[2],yes
A0A3Q1MBD7,listed as a hit,[3],yes
A8WFQ0,listed as a hit,[4],yes
